Holding throughout (assay): DAPPL (digital affinity profiling via proximity ligation, sequencing); 10 mM Tris-HCl pH 7.5, 50 mM NaCl, 1 mM DTT, 4% glycerol, room temperature, 30 min; GST-TFs on glutathione beads, 16-mer random dsDNA library, 0.1% formaldehyde crosslink after washing; high values mean tight binding
Test [1] concerns the target HSF1 (Homo sapiens, UniProt Q00613 1-529). Particulars: protein: recombinant; tags: N-terminal GST; chain copies: 3; dsDNA, one strand shown. The essentials:
(§1)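 Human transcription factors fused to GST were expressed in yeast, captured on glutathione beads, given DNA barcodes and pooled with a GST-only negative control. Pools were incubated with 200 nmole of a 16-mer random double-stranded DNA library in Tris/NaCl/DTT/glycerol buffer at room temperature for 30 min. They were then washed, crosslinked with 0.1% formaldehyde, proximity-ligated (BsaI/T4 ligase, 1 h, 37 °C), PCR-amplified and sequenced on an Illumina NextSeq500. Binding signal is each 6-mer's read frequency for a factor divided by its frequency for the GST control.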

Test [2] addresses T1, FLI1 (Homo sapiens, UniProt Q01543 1-452).
T1 sequence: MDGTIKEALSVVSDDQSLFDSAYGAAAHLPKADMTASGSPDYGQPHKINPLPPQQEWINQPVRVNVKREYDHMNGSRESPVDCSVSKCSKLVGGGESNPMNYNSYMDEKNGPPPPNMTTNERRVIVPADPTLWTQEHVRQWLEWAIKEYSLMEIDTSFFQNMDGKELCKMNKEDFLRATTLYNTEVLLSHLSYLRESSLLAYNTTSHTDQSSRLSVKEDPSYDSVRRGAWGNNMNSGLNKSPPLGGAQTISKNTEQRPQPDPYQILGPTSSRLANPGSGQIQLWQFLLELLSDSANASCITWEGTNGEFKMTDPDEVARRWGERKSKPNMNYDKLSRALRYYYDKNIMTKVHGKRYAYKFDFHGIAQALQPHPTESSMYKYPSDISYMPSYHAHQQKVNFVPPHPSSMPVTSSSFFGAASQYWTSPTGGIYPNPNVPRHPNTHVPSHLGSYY
Conditions: protein: recombinant; tags: N-terminal GST; dsDNA, one strand shown. The essentials:
as §1

The target of test [3] is ELF1 (Homo sapiens, UniProt P32519 1-619). Conditions: protein: recombinant; tags: N-terminal GST; dsDNA, one strand shown. The essentials: as §1
Sequence of ELF1 (P32519 whole entry): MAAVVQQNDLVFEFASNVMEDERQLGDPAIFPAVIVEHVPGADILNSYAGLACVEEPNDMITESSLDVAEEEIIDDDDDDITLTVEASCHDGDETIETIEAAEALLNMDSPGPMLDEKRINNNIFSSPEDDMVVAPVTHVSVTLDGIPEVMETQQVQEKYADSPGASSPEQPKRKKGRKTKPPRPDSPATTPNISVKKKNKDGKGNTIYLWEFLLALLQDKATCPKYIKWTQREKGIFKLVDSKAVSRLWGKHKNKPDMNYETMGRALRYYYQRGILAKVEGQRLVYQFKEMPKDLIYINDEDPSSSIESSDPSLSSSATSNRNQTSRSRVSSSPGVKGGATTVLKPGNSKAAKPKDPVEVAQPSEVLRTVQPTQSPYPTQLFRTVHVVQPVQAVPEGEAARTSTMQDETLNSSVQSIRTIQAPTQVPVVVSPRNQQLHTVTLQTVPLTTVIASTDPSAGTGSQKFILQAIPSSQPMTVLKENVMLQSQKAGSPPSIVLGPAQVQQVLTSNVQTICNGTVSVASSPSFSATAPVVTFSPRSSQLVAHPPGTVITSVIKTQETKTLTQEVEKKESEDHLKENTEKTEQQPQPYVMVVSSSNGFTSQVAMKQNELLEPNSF
The target of test [4] is T2, ELK3 (Homo sapiens, UniProt P41970 1-407).
T2 sequence: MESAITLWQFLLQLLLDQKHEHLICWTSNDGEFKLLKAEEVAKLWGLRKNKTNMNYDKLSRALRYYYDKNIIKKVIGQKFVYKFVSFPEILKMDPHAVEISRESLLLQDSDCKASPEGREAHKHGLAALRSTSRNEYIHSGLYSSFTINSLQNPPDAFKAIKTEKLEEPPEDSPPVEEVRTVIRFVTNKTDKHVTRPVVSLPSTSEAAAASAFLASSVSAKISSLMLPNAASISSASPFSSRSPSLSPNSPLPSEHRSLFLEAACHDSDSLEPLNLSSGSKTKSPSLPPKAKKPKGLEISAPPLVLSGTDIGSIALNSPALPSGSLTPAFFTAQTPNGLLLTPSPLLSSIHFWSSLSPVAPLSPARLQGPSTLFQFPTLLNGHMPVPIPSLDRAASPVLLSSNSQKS
Particulars: protein: recombinant; tags: N-terminal GST; dsDNA, one strand shown. The essentials: as §1

Test [5] concerns the target T3, ETV2 (Homo sapiens, UniProt O00321 1-342).
T3 sequence: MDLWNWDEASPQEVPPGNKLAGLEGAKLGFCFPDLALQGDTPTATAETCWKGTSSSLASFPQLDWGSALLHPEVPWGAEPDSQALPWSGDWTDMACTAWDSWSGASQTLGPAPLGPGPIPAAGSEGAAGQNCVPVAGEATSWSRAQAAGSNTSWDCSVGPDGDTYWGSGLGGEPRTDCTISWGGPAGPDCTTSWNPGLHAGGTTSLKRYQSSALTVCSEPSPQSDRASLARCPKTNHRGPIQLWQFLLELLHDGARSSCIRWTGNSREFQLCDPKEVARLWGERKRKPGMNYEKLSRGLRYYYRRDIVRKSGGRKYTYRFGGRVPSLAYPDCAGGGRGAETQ
Conditions: protein: recombinant; tags: N-terminal GST; dsDNA, one strand shown. The essentials:
as §1

Test [6] deals with T4, ERG (Homo sapiens, UniProt P11308 1-479).
T4 sequence: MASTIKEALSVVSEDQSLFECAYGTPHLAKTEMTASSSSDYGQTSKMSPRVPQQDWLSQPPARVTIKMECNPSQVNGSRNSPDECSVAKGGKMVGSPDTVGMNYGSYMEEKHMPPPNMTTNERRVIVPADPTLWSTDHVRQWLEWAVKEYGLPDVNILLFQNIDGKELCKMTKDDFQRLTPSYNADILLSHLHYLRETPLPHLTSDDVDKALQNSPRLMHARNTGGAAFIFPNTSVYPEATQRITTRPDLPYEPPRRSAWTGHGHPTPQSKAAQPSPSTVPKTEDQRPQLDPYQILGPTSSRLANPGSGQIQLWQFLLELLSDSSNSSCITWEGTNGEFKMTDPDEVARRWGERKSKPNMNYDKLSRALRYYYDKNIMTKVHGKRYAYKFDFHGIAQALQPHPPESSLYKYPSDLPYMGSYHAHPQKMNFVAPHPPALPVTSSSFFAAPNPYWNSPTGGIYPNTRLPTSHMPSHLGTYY
Conditions: protein: recombinant; tags: N-terminal GST; dsDNA, one strand shown. The essentials: as §1

The target in test [7] is T5, EHF (Homo sapiens, UniProt Q9NZC4 1-300).
T5 sequence: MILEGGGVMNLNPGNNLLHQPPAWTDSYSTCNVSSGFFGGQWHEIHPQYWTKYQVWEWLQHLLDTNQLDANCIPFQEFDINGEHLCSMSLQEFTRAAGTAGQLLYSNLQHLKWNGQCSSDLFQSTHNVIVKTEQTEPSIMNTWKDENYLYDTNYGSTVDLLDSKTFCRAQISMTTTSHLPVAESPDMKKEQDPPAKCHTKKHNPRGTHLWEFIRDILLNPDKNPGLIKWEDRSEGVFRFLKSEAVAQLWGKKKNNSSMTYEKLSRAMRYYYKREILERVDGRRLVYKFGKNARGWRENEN
Particulars: protein: recombinant; tags: N-terminal GST; dsDNA, one strand shown. The essentials:
as §1

The target of test [8] is SPIB (Homo sapiens, UniProt Q01892 1-262). Particulars: protein: recombinant; tags: N-terminal GST; dsDNA, one strand shown. The essentials:
as §1

The target in test [9] is T6, ELF3 (Homo sapiens, UniProt P78545 1-371).
T6 sequence: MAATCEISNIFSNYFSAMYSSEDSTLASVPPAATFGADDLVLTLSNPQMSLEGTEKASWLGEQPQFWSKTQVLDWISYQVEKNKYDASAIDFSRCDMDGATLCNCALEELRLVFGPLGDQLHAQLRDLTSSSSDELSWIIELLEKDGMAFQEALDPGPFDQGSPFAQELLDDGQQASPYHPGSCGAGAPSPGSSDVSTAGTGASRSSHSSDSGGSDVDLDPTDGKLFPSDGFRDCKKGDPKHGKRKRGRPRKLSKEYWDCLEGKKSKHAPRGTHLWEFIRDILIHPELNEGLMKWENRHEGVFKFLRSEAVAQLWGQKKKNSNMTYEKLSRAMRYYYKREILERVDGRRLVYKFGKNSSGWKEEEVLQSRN
Conditions: protein: recombinant; tags: N-terminal GST; dsDNA, one strand shown. The essentials: as §1

Test [10] deals with ETV1 (Homo sapiens, UniProt P50549 1-477). Particulars: protein: recombinant; tags: N-terminal GST; dsDNA, one strand shown. The essentials: as §1
Sequence of ETV1 (P50549 whole entry): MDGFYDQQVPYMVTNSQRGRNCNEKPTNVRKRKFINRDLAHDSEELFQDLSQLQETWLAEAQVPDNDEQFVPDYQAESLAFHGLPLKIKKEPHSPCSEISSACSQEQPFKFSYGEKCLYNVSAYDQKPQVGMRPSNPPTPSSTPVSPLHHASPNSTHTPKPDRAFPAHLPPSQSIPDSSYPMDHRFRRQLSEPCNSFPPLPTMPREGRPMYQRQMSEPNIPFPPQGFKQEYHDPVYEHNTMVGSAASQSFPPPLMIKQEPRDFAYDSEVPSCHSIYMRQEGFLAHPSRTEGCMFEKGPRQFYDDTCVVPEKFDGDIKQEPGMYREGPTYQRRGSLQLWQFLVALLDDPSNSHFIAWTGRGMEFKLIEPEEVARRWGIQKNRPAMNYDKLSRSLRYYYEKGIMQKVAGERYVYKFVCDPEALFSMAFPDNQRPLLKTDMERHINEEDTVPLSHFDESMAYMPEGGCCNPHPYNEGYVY

Sequence of HSF1 (Q00613 whole entry, the tested form may be a part): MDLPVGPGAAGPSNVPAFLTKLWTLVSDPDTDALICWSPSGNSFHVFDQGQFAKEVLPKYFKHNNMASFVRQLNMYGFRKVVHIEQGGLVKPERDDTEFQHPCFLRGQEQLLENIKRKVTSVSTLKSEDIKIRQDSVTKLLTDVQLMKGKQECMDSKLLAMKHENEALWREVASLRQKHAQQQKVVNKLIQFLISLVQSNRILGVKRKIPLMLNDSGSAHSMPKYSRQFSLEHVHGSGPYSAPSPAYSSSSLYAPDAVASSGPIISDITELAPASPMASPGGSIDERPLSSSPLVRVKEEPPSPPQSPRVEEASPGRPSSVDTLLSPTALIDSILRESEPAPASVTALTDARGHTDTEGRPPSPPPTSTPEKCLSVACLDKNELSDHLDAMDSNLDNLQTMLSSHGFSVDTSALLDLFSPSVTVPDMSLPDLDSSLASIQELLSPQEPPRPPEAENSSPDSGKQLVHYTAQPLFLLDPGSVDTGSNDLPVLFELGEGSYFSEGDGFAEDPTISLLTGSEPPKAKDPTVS
Sequence of SPIB (Q01892 whole entry): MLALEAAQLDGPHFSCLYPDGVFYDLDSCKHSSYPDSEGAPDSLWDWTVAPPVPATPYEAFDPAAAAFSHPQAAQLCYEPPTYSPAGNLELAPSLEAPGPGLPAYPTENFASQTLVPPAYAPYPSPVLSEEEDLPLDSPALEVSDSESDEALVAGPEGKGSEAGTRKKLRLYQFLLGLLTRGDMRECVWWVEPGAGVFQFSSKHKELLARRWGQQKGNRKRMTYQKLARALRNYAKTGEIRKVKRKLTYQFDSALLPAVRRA

Turning to ATCGAG, the binding signal in test [1] is 1.49 fold enrichment (6-mer frequency, TF over GST control).
Turning to GTATGT, the binding signal in test [2] is 1.04 fold enrichment (6-mer frequency, TF over GST control); in test [3] it was 1.03 fold enrichment (6-mer frequency, TF over GST control); in test [4], 1 fold enrichment (6-mer frequency, TF over GST control); in test [5] it was 1.02 fold enrichment (6-mer frequency, TF over GST control).
Regarding GCTGGA, the binding signal in [1] is 1.19 fold enrichment (6-mer frequency, TF over GST control).
Take TCCAGT: the binding signal in test [1] is 1.01 fold enrichment (6-mer frequency, TF over GST control).
Regarding GTCTAG, the binding signal in [1] was 1.48 fold enrichment (6-mer frequency, TF over GST control).
Consider ACGTCA, for which the binding signal in [2] is 1.01 fold enrichment (6-mer frequency, TF over GST control); in [6] it was 1.01 fold enrichment (6-mer frequency, TF over GST control); in test [7], 1.01 fold enrichment (6-mer frequency, TF over GST control); in [8], 1.09 fold enrichment (6-mer frequency, TF over GST control); in [9], 1.03 fold enrichment (6-mer frequency, TF over GST control); in [10] it was 1.05 fold enrichment (6-mer frequency, TF over GST control).

For the origin of these results see article PMC7862700, “An all-to-all approach to the identification of sequence-specific readers for epigenetic DNA modifications on cytosine”.
